Results as given in the supplement of paper PMC3484114.
± gives the standard deviation.

These compounds were tested on OVCAR-3-derived ovarian cancer stem-like cells (spheroids) (assay: cell growth relative to untreated control; higher = more growth (less inhibition)). Conditions: 2.29 µM; 96 h.
Outline: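 Stem-like cells derived from OVCAR-3 spheroids were dissociated with trypsin and seeded at 50,000 cells/mL in stem cell medium in ultra-low attachment 96-well plates, then preincubated for 24 h. Each compound was added at 2.29 uM to 4 replicate wells and left for 96 h at 37°C, 5% CO2. Viability came from TOX8 resazurin fluorescence (ex 560/em 590 nm) read after 4 h. Percent growth was expressed relative to untreated wells, after blank subtraction and removal of outliers by the Grubbs test.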

Question: For COC(=O)C1C(O)C(C)C(O)C(C)/C=C\C=C(C)C(=O)Nc2c(C)c(OC(C)=O)c3c(c2O)C(=O)C(C)=C2OCOC(=C23)C(C)=CC(C)(O)C(O)C(C)C1O (stereo unspecified), which cell growth is on record?
Answer: 84.9 ± 18%

Question: How did the cell growth turn out when C/C(=N\N=C(/[Se])N1CC2CCC(CC2)C1)c1ccccn1 was run?
Answer: 7.7 ± 2.4%

Question: Which cell growth does the source give for CC(C)c1oc(=O)cc2c1[C@@H](O)[C@H]1OC(=O)[C@@]3(C)[C@@H](O)[C@H]4O[C@H]4[C@@]2(C)[C@@H]13 here?
Answer: 62.6 ± 32%

Question: Which cell growth does the source give for Fc1cccc(F)c1C1SCc2nc3ccccc3n21 (stereo unspecified) here?
Answer: 78.4 ± 9.6%

Question: With CC(=O)[O][Hg][c]1c(C)c(C)c(C)c(C)c1C as the compound, how does the cell growth read?
Answer: 94.5 ± 28%

Question: N#Cc1cn([C@@H]2O[C@H](CO)[C@@H](O)[C@H]2O)c2ncnc(N)c12 was tested. Which cell growth did it give?
Answer: 8.9 ± 3.4%

Question: For COC(=O)C1=C(C(=O)OC)SC2(S1)C(C(=O)OC)=C(C(=O)OC)Sc1c2ssc1=O, which cell growth is on record?
Answer: 60.2 ± 8.6%

Question: CC1=CC(O)C(O)C2(C)C1CC1OC(=O)C(O)C3C(C)C(O)C4(O)OCC13C42 (stereo unspecified) was tested. Which cell growth did it give?
Answer: 128 ± 36%

Question: Which cell growth does the source give for COc1cc2c(cc1O)N=CC1CCC(O)N1C2=O (stereo unspecified) here?
Answer: 93.8 ± 20%

Question: CC(=O)O[C@H]1C(=O)[C@@]2(C)[C@H]([C@H](OC(=O)c3ccccc3)[C@]3(O)C[C@H](O)C(C)=C1C3(C)C)[C@]1(OC(C)=O)CO[C@@H]1C[C@@H]2O was tested. Which cell growth did it give?
Answer: 123 ± 26%

Question: With CC1Oc2cc3c(-c4c(O)cc(O)c5c(O)c6c(cc45)OC(C)C(C)C6=O)c(O)cc(O)c3c(O)c2C(=O)C1C (stereo unspecified) as the compound, how does the cell growth read?
Answer: 23.8 ± 48%

Question: For CCOC(=O)NC1=C(N2CC2)C(=O)C(NC(=O)OCC)=C(N2CC2)C1=O, which cell growth is on record?
Answer: 50.1 ± 9.1%

Question: With CCOC(=O)[C@H](CC(C)C)NC(=O)C(Cc1ccc(N(CCCl)CCCl)cc1)NC(C)=O (stereo partly specified) as the compound, how does the cell growth read?
Answer: 73.3 ± 40%

Question: How did the cell growth turn out when CC12CCC(O)CC1CCC1C2CCC2(C)C(C3=CC(=O)OC3)CCC12O (stereo unspecified) was run?
Answer: 26.5 ± 3.1%

Question: How did the cell growth turn out when [O-][Cl+3]([O-])([O-])[O-].c1ccc(-c2csc3c4ccccc4c4ccccc4[n+]23)cc1 was run?
Answer: 45.5 ± 12%

Question: Which cell growth does the source give for C[N+](C)(C)CC1CCCC1=O (stereo unspecified) here?
Answer: 95.5 ± 20%

Question: How did the cell growth turn out when CC1=CC23C(COC(=O)C24CO4)C(C(=O)O)=CC3C1C.NCc1ccccc1 (stereo unspecified) was run?
Answer: 74.5 ± 29%

Question: How did the cell growth turn out when COC1CC(OC2CCC3(C=O)C4CCC5(C)C(C6=CC(=O)OC6)CCC5(O)C4CCC3(O)C2)OC(C)C1OC1OC(COC2OC(CO)C(O)C(O)C2O)C(O)C(O)C1O (stereo unspecified) was run?
Answer: 63.1 ± 13%

Question: How did the cell growth turn out when CC1(C)CC2=NO[Se]3=C2C(=NO3)C1 was run?
Answer: 22.1 ± 4.6%

Question: COc1ccc(O)c2c(=O)c3c(OC)cc4c(c3oc12)[C@@H]1C=CO[C@@H]1O4 was tested. Which cell growth did it give?
Answer: 90.1 ± 25%

Question: How did the cell growth turn out when COC1CC(CC2CCC(C)C(C(C)C(=O)O)O2)OC2(OC(C)(C3CCC(C)(C4OC(C5OC(O)(CO)C(C)CC5C)CC4C)O3)CC2C)C1C (stereo unspecified) was run?
Answer: 64.5 ± 48%

Question: With CN(C)C(=S)SSC(=S)N(C)C as the compound, how does the cell growth read?
Answer: 103 ± 17%

Question: How did the cell growth turn out when C1COCCN1.S=C(S)N1CCOCC1 was run?
Answer: 63.4 ± 11%

Question: CC[C@@]12CCCN3CC[C@]4(c5cccc(OC)c5N(C(C)=O)[C@@H]4CC1)[C@H]32 was tested. Which cell growth did it give?
Answer: 144 ± 29%

Question: How did the cell growth turn out when CO[C@@H]1[C@H](O)C[C@@H](O[C@@H]2C[C@H](Oc3cc4cc5c(c(O)c4c(O)c3C)C(=O)[C@@H](O[C@H]3C[C@@H](O[C@H]4C[C@@H](O[C@H]6C[C@](C)(O)[C@@H](OC(C)=O)[C@H](C)O6)[C@H](O)[C@@H](C)O4)[C@H](O)[C@@H](C)O3)[C@H]([C@H](OC)C(=O)[C@@H](O)[C@@H](C)O)C5)O[C@H](C)[C@@H]2OC(C)=O)O[C@@H]1C was run?
Answer: 12.5 ± 3.1%

Question: COc1cccc2c1C(=O)c1c(O)c3c(c(O)c1C2=O)C[C@@](O)(C(C)=O)C[C@@H]3O[C@H]1C[C@H](N(Cc2ccccc2)Cc2ccccc2)[C@H](O)[C@H](C)O1 was tested. Which cell growth did it give?
Answer: 62.8 ± 11%

Question: How did the cell growth turn out when CC12CCC3C(CCC4CC(OC(=O)Cc5ccc(N(CCCl)CCCl)cc5)CCC43C)C1CCC(=O)N2 (stereo unspecified) was run?
Answer: 52.8 ± 15%

Question: How did the cell growth turn out when COc1ccc(C2C=C(c3ccc4c(c3)OCO4)Oc3c2c(=O)oc2ccccc32)cc1OC (stereo unspecified) was run?
Answer: 56.4 ± 40%

Question: With CCOC(OC1=C(C#N)CCC1)C(C)[Se]c1ccccc1 (stereo unspecified) as the compound, how does the cell growth read?
Answer: 147 ± 33%

Question: Which cell growth does the source give for COc1cc([C@H]2c3cc4c(cc3C[C@@H]3COC(=O)[C@H]32)OCO4)cc(OC)c1OC here?
Answer: 39.5 ± 18%

Question: For CC[C@@]1(O)C[C@H](OC2CC(N(C)C)C(O)C(C)O2)c2c(O)c3c(c(O)c2[C@H]1OC1CC(N(C)C)C(O)C(C)O1)C(=O)c1cccc(O)c1C3=O (stereo partly specified), which cell growth is on record?
Answer: 58.8 ± 56%
